The text below walks through data of PubChem BioAssay (NCI).

Test systems include SR leukemia; RPMI-8226 leukemia; OVCAR-8 ovarian; OVCAR-5 ovarian; OVCAR-4 ovarian; SK-OV-3 ovarian; IGROV1 ovarian; OVCAR-3 ovarian; HS 578T breast; NCI/ADR-RES ovarian; T-47D breast; BT-549 breast; MDA-MB-435 melanoma; SW-620 colon; MCF7 breast; HCT-116 colon; HCC-2998 colon; KM12 colon.
Holding throughout (experiment): NCI-60 one-dose screen, 48 h (100 = growth as untreated, 0 = no growth, -100 = all killed)
Common to all, as to conditions: 10 µM

SMILES strings stand for the structures. Compounds without any hit were thinned out: in the full panel of roughly 83,000, 20% have a hit.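 Treatment: one concentration, 48 hours, 96-well format. Scoring: percent growth, with anything below 10 considered active.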 A number with no mark means an inactive call. Calls of active or inactive are those of the source.

On to `Cc1ccc([P+](Cc2ccc([N+](=O)[O-])cc2)(c2ccc(C)cc2)c2ccc(C)cc2)cc1`, for which the growth with SR leukemia was 3.65% (active); with RPMI-8226 leukemia, -25.3% (active); in the experiment with OVCAR-8 ovarian, 40.3%; in the experiment with OVCAR-5 ovarian, 72.9%; with OVCAR-4 ovarian it was 31.1%; with SK-OV-3 ovarian, 74.7%. In addition, the growth in the experiment with IGROV1 ovarian is 11.9%; in the experiment on OVCAR-3 ovarian, 25.7%; with HS 578T breast, 86.9%; in the experiment with NCI/ADR-RES ovarian, 100%; with T-47D breast, 7.03% (active); in the experiment with BT-549 breast it was 17.2%. The growth with MDA-MB-435 melanoma was 6.06% (active); with SW-620 colon, 45.2%; with MCF7 breast, 29.7%; in the experiment with HCT-116 colon it was 22%; with HCC-2998 colon, 31.3%; with KM12 colon, 16%.
Take `CCCCCCCCCCCCCCCC(=O)N1CCN(C)CC1`: the growth was -3.08% (active) in the experiment with SR leukemia; 71% in the experiment on RPMI-8226 leukemia; 86.3% in the experiment on OVCAR-8 ovarian; 86.3% with OVCAR-5 ovarian; 87.6% with OVCAR-4 ovarian; 84.9% in the experiment on SK-OV-3 ovarian. Moreover, the growth in the experiment on IGROV1 ovarian is 52.3%; in the experiment on OVCAR-3 ovarian it was 86.8%; in the experiment on HS 578T breast it was 90.1%; in the experiment on NCI/ADR-RES ovarian, 90.3%; with T-47D breast it was 74.3%; in the experiment on BT-549 breast, 83.1%. The growth is 59.8% in the experiment with MDA-MB-435 melanoma; 90% in the experiment with SW-620 colon; 85% in the experiment with MCF7 breast; 57.3% in the experiment on HCT-116 colon; 81.8% in the experiment with HCC-2998 colon; 76.2% with KM12 colon.
In the case of `COc1cc(OC)cc(-c2n/c(=C\c3c(O)[nH]c4ccc(OC)cc34)cc3c2=Nc2ccccc2-3)c1`, the growth in the experiment on SR leukemia was 9.3% (active); in the experiment on RPMI-8226 leukemia, 77.8%; in the experiment on OVCAR-8 ovarian, 72.7%; in the experiment on OVCAR-5 ovarian it was 122%; in the experiment with OVCAR-4 ovarian, 15.3%; in the experiment with SK-OV-3 ovarian, 126%. For the same molecule, the growth in the experiment with IGROV1 ovarian is 86.5%; in the experiment on OVCAR-3 ovarian, 94.6%; in the experiment on HS 578T breast, 95.3%; in the experiment with NCI/ADR-RES ovarian, 69.4%; in the experiment on T-47D breast it was 109%; with BT-549 breast, 92.3%. In addition, the growth in the experiment with MDA-MB-435 melanoma is 67.2%; with SW-620 colon, 46.9%; with MCF7 breast it was -64.9% (active); with HCT-116 colon it was 13.7%; with HCC-2998 colon it was 22.2%; in the experiment on KM12 colon it was -49.8% (active).
As to `O=S(=O)(NCl)c1ccccc1`, the growth with SR leukemia is 86%; in the experiment on RPMI-8226 leukemia, 105%; with OVCAR-8 ovarian it was 103%; in the experiment on OVCAR-5 ovarian, 110%; with OVCAR-4 ovarian, 95.9%; in the experiment on SK-OV-3 ovarian, 105%. Also, the growth with IGROV1 ovarian was 107%; with OVCAR-3 ovarian it was 119%; in the experiment on HS 578T breast, 102%; in the experiment on NCI/ADR-RES ovarian, 103%; in the experiment on T-47D breast, 92%; in the experiment on BT-549 breast, 102%. Further, the growth was 98.9% with MDA-MB-435 melanoma; 107% with SW-620 colon; 85.5% with MCF7 breast; 101% with HCT-116 colon; 97.3% in the experiment with HCC-2998 colon; 102% in the experiment with KM12 colon.
Regarding `O=C(Nc1cccc(C(F)(F)F)c1)C(Cl)Cl`, the growth was 94.3% in the experiment with SR leukemia; 98.5% with RPMI-8226 leukemia; 98.7% in the experiment on OVCAR-8 ovarian; 105% in the experiment with OVCAR-5 ovarian; 110% in the experiment with OVCAR-4 ovarian; 103% in the experiment with SK-OV-3 ovarian. For the same molecule, the growth in the experiment on IGROV1 ovarian was 92.5%; in the experiment on OVCAR-3 ovarian, 107%; in the experiment with HS 578T breast, 107%; in the experiment with NCI/ADR-RES ovarian it was 104%; in the experiment with T-47D breast it was 87.9%; in the experiment with BT-549 breast, 102%. The growth is 103% in the experiment on MDA-MB-435 melanoma; 104% with SW-620 colon; 90.2% with MCF7 breast; 98.1% with HCT-116 colon; 105% in the experiment on HCC-2998 colon; 94.8% in the experiment on KM12 colon.
As for `COc1nc2c(c(=O)[nH]1)C(c1ccc(Oc3ccnc4cc(Cl)ccc34)c(OC)c1)C=C(c1cc(OC)c(OC)c(OC)c1)N2` (configuration not stated), the growth in the experiment with SR leukemia is 74.1%; with RPMI-8226 leukemia it was 94.5%; in the experiment on OVCAR-8 ovarian, 97.4%; with OVCAR-5 ovarian, 92.6%; with OVCAR-4 ovarian, 106%; in the experiment with SK-OV-3 ovarian it was 99.5%. Moreover, the growth in the experiment with IGROV1 ovarian is 107%; in the experiment with OVCAR-3 ovarian it was 108%; with HS 578T breast, 98.3%; in the experiment with NCI/ADR-RES ovarian, 101%; in the experiment on T-47D breast, 89.8%; in the experiment on BT-549 breast, 91.7%. For the same molecule, the growth is 111% with MDA-MB-435 melanoma; 102% in the experiment on SW-620 colon; 102% in the experiment with MCF7 breast; 94% in the experiment with HCT-116 colon; 97.6% in the experiment on HCC-2998 colon; 104% in the experiment with KM12 colon.
For `O=C(Nc1cccc(Cl)c1)OCC(COC(=O)Nc1cccc(Cl)c1)(COC(=O)Nc1cccc(Cl)c1)[N+](=O)[O-]`, the growth in the experiment with SR leukemia was 22.4%; in the experiment with RPMI-8226 leukemia, 19.5%; in the experiment with OVCAR-8 ovarian, 44%; with OVCAR-5 ovarian, 89.1%; with OVCAR-4 ovarian it was 30.8%; in the experiment with SK-OV-3 ovarian, 64.8%. Also, the growth in the experiment on IGROV1 ovarian was 42.3%; with OVCAR-3 ovarian, 20.6%; in the experiment on HS 578T breast, 52.1%; in the experiment on NCI/ADR-RES ovarian, 35.4%; with T-47D breast, 14.7%; in the experiment with BT-549 breast it was 50.8%. Also, the growth in the experiment with MDA-MB-435 melanoma was 39.9%; in the experiment with SW-620 colon it was 45.6%; in the experiment on MCF7 breast, 21.1%; in the experiment with HCT-116 colon it was 16.3%; in the experiment on HCC-2998 colon it was 36.9%; with KM12 colon, 23.8%.
Turning to `O=NN(CCCl)C(=O)Nc1ccc(NC(=O)N(CCCl)N=O)cc1`, the growth is 2.28% (active) with SR leukemia; 100% in the experiment on RPMI-8226 leukemia; 93% with OVCAR-8 ovarian; 95.2% in the experiment with OVCAR-5 ovarian; 93.7% with OVCAR-4 ovarian; 105% in the experiment with SK-OV-3 ovarian. Besides, the growth in the experiment on IGROV1 ovarian is 85.9%; with OVCAR-3 ovarian, 111%; with HS 578T breast it was 104%; with NCI/ADR-RES ovarian it was 98.7%; with T-47D breast, 102%; in the experiment on BT-549 breast, 85.2%. The growth in the experiment with MDA-MB-435 melanoma was 90.3%; with SW-620 colon it was 66.1%; in the experiment with MCF7 breast it was 86.4%; in the experiment on HCT-116 colon it was 100%; in the experiment with HCC-2998 colon, 105%; with KM12 colon, 103%.
In the case of `Cc1[nH]nc2c(=S)[nH]c(=O)[nH]c12`, the growth in the experiment on SR leukemia was 113%; in the experiment on RPMI-8226 leukemia, 101%; with OVCAR-8 ovarian it was 99.1%; in the experiment with OVCAR-5 ovarian, 99.4%; with OVCAR-4 ovarian it was 99.6%; in the experiment on SK-OV-3 ovarian it was 109%. Besides, the growth in the experiment on IGROV1 ovarian was 111%; with OVCAR-3 ovarian, 110%; with HS 578T breast, 105%; in the experiment with NCI/ADR-RES ovarian, 100%; in the experiment with T-47D breast, 104%; with BT-549 breast it was 98.1%. Moreover, the growth in the experiment on MDA-MB-435 melanoma was 102%; with SW-620 colon, 103%; with MCF7 breast, 94%; in the experiment on HCT-116 colon, 105%; with HCC-2998 colon, 106%; in the experiment on KM12 colon, 107%.
